Data on 1 sequence can be found in article PMC7862700, “An all-to-all approach to the identification of sequence-specific readers for epigenetic DNA modifications on cytosine”.

Experiment in all cases: DAPPL (digital affinity profiling via proximity ligation, sequencing); 10 mM Tris-HCl pH 7.5, 50 mM NaCl, 1 mM DTT, 4% glycerol, room temperature, 30 min; GST-TFs on glutathione beads, 16-mer random dsDNA library, 0.1% formaldehyde crosslink after washing; high values mean tight binding
Experiment [1] addresses T1, FLI1 (Homo sapiens, UniProt Q01543 1-452).
T1 sequence: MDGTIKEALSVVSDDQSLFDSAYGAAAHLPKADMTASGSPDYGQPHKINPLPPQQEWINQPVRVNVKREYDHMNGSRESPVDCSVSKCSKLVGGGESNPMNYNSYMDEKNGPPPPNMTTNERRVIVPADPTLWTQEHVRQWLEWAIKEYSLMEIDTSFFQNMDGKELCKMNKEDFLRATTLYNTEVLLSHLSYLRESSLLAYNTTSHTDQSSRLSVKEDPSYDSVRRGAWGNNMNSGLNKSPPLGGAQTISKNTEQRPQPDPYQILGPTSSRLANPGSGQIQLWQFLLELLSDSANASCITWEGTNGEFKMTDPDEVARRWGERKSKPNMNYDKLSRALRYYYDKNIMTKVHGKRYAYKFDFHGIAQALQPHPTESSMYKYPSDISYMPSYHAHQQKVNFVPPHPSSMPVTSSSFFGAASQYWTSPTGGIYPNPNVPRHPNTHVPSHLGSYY
The conditions noted are these: protein: recombinant; tags: N-terminal GST; dsDNA, one strand shown. The essentials: (§1)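 Pools were built from human transcription factors expressed in yeast as GST fusions, captured on glutathione beads and DNA-barcoded, along with a tag-only sample. Incubation with 200 nmole of a 16-mer random double-stranded DNA library lasted 30 min at room temperature in Tris/NaCl/DTT/glycerol buffer, and was followed by washing, 0.1% formaldehyde crosslinking, proximity ligation, PCR amplification and Illumina NextSeq500 sequencing. Binding signal is the quotient of each hexamer's read frequency for a factor and its frequency for the tag-only sample.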

In experiment [2] the target is T2, ELK1 (Homo sapiens, UniProt P19419 1-428).
T2 sequence: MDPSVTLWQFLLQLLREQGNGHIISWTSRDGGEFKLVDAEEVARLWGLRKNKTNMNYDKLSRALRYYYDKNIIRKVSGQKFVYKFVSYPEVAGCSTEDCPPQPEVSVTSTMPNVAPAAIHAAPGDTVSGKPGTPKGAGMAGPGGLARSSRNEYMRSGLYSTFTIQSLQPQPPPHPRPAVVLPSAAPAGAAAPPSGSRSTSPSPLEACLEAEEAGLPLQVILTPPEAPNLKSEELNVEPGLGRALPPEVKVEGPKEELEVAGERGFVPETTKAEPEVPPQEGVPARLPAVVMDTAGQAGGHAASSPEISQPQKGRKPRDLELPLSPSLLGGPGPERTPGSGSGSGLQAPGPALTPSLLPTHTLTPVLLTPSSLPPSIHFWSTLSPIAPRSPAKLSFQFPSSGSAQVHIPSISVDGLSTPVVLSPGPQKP
Particulars: protein: recombinant; tags: N-terminal GST; dsDNA, one strand shown. In short, it runs like this:
as §1

In experiment [3] the target is T3, GABPA (Homo sapiens, UniProt Q06546 1-454).
T3 sequence: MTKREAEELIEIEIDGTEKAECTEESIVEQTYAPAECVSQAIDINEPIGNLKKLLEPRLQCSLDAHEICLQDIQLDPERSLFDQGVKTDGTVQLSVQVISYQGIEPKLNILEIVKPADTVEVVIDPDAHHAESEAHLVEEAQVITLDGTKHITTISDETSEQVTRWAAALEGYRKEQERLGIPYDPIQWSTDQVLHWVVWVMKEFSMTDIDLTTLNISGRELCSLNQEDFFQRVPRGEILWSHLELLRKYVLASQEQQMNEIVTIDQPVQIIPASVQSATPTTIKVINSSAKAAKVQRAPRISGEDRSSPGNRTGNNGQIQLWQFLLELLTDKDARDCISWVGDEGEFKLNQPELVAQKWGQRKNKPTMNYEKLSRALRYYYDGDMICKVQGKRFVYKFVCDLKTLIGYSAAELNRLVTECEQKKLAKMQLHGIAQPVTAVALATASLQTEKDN
The conditions noted are these: protein: recombinant; tags: N-terminal GST; dsDNA, one strand shown. In short, it runs like this: as §1

For experiment [4], the target named is T4, ERG (Homo sapiens, UniProt P11308 1-479).
T4 sequence: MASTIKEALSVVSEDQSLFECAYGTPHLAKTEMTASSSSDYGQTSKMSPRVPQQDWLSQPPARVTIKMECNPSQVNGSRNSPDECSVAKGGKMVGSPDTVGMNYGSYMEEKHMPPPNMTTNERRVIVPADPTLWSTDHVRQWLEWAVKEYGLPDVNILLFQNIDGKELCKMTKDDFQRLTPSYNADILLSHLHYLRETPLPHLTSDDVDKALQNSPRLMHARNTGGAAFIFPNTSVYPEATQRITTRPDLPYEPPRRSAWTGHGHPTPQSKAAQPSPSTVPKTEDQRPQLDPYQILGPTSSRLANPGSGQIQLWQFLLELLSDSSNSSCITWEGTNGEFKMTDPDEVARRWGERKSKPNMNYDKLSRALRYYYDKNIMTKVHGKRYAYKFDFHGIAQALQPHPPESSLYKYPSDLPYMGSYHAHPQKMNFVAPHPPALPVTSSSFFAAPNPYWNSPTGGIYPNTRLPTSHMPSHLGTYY
Particulars: protein: recombinant; tags: N-terminal GST; dsDNA, one strand shown. The essentials: as §1

For experiment [5], the target named is ELF1 (Homo sapiens, UniProt P32519 1-619). The conditions noted are these: protein: recombinant; tags: N-terminal GST; dsDNA, one strand shown. The essentials:
as §1

The target of experiment [6] is T5, EHF (Homo sapiens, UniProt Q9NZC4 1-300).
T5 sequence: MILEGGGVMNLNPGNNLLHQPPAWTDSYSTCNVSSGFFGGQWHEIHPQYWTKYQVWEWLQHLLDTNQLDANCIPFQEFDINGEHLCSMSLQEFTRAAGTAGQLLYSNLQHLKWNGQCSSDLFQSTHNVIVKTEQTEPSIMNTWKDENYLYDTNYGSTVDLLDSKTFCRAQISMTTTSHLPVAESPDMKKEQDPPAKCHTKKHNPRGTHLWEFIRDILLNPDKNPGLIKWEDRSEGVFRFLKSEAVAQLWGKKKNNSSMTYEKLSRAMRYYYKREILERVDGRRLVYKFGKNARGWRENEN
Particulars: protein: recombinant; tags: N-terminal GST; dsDNA, one strand shown. In short, it runs like this:
as §1

Experiment [7] addresses SPI1 (Homo sapiens, UniProt P17947 1-270). The conditions noted are these: protein: recombinant; tags: N-terminal GST; dsDNA, one strand shown. In short, it runs like this:
as §1

Experiment [8] deals with SPIB (Homo sapiens, UniProt Q01892 1-262). Particulars: protein: recombinant; tags: N-terminal GST; dsDNA, one strand shown. The essentials:
as §1

For experiment [9], the target named is T6, ELK3 (Homo sapiens, UniProt P41970 1-407).
T6 sequence: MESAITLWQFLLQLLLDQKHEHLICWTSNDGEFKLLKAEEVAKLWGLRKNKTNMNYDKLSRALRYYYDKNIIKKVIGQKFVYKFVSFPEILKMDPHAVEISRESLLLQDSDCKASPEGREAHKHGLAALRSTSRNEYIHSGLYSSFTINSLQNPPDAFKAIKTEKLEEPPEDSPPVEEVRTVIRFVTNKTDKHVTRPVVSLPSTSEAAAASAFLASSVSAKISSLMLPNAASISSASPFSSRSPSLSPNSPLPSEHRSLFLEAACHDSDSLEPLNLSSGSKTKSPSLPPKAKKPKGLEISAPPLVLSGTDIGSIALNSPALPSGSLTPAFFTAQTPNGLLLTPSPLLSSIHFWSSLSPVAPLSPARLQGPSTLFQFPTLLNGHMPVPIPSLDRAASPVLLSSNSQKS
Particulars: protein: recombinant; tags: N-terminal GST; dsDNA, one strand shown. In short, it runs like this:
as §1

For experiment [10], the target named is T7, FEV (Homo sapiens, UniProt Q99581 1-238).
T7 sequence: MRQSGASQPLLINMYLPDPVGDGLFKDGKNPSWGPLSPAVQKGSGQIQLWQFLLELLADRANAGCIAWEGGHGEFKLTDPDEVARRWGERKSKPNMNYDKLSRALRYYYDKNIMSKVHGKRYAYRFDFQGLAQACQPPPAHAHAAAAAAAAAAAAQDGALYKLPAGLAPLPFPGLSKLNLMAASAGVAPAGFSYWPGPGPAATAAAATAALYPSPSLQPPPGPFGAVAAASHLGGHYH
Particulars: protein: recombinant; tags: N-terminal GST; dsDNA, one strand shown. The essentials:
as §1

The target in experiment [11] is ETV5 (Homo sapiens, UniProt P41161 1-510). Particulars: protein: recombinant; tags: N-terminal GST; dsDNA, one strand shown. In short, it runs like this:
as §1

In experiment [12] the target is HSF1 (Homo sapiens, UniProt Q00613 1-529). The conditions noted are these: protein: recombinant; tags: N-terminal GST; chain copies: 3; dsDNA, one strand shown. The essentials:
as §1

Experiment [13] has as its target T8, SPIC (Homo sapiens, UniProt Q8N5J4 1-248).
T8 sequence: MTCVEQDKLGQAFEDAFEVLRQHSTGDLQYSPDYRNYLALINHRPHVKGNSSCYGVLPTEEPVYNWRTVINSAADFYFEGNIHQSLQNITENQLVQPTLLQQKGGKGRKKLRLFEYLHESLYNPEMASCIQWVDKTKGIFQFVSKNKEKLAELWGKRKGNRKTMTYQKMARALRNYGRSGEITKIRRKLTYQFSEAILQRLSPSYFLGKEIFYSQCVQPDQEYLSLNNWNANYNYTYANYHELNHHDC
The conditions noted are these: protein: recombinant; tags: N-terminal GST; dsDNA, one strand shown. The essentials: as §1

In experiment [14] the target is ELF4 (Homo sapiens, UniProt Q99607 1-663). The conditions noted are these: protein: recombinant; tags: N-terminal GST; dsDNA, one strand shown. In short, it runs like this:
as §1

The target of experiment [15] is T9, ELK4 (Homo sapiens, UniProt P28324-2 1-405).
T9 sequence: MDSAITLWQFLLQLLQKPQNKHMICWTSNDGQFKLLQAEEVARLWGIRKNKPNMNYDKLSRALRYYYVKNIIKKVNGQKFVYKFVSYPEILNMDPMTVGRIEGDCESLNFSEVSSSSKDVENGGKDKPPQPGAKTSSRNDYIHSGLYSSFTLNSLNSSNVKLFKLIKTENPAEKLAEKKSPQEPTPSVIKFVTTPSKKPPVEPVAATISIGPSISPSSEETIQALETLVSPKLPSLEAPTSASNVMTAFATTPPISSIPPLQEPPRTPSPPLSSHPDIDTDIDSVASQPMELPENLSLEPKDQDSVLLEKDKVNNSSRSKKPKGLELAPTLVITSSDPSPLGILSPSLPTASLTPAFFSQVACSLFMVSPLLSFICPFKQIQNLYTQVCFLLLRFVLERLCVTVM
Particulars: protein: recombinant; tags: N-terminal GST; dsDNA, one strand shown. The essentials:
as §1

In experiment [16] the target is T10, ETV2 (Homo sapiens, UniProt O00321 1-342).
T10 sequence: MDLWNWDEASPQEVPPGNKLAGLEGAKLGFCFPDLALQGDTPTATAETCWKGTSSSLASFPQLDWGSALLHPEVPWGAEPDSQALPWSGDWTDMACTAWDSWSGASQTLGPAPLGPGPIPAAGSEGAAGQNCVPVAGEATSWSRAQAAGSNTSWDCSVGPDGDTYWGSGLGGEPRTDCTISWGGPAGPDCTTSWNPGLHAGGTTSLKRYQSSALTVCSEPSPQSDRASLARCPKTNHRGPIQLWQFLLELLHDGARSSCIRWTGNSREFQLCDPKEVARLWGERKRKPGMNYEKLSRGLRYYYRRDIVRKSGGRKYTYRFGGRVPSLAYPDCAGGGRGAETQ
Particulars: protein: recombinant; tags: N-terminal GST; dsDNA, one strand shown. The essentials: as §1

Experiment [17] concerns the target T11, ELF3 (Homo sapiens, UniProt P78545 1-371).
T11 sequence: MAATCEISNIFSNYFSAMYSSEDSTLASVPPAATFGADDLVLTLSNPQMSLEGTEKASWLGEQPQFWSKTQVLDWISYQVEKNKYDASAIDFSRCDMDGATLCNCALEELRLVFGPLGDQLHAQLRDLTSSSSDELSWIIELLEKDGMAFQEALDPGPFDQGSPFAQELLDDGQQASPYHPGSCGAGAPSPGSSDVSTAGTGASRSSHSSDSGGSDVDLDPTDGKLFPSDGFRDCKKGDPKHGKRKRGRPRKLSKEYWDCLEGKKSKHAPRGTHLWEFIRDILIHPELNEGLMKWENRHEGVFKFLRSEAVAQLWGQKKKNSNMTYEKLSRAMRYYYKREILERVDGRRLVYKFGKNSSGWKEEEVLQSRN
The conditions noted are these: protein: recombinant; tags: N-terminal GST; dsDNA, one strand shown. The essentials: as §1

Experiment [18] has as its target CRX (Homo sapiens, UniProt O43186 1-299). The conditions noted are these: protein: recombinant; tags: N-terminal GST; dsDNA, one strand shown. The essentials: as §1
Experiment [19] has as its target ETV1 (Homo sapiens, UniProt P50549 1-477). The conditions noted are these: protein: recombinant; tags: N-terminal GST; dsDNA, one strand shown. The essentials: as §1

ELF4, sequence (Q99607 whole entry): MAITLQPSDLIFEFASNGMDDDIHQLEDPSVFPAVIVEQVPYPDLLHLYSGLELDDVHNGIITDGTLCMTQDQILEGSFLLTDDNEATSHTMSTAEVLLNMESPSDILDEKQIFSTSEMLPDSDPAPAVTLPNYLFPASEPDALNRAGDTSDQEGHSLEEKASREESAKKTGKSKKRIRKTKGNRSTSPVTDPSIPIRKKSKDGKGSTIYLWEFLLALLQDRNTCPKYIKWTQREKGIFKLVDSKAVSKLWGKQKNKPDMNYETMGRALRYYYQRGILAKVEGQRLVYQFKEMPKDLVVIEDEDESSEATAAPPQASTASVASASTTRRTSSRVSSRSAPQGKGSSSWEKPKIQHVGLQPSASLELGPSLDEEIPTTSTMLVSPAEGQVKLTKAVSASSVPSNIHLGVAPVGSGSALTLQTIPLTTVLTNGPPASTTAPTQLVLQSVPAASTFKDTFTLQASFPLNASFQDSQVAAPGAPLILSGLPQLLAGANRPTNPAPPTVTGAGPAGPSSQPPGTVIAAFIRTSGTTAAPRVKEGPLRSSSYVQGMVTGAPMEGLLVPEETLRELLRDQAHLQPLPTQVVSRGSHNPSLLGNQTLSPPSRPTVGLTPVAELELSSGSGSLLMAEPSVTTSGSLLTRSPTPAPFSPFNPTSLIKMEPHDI
ETV5, sequence (P41161 whole entry): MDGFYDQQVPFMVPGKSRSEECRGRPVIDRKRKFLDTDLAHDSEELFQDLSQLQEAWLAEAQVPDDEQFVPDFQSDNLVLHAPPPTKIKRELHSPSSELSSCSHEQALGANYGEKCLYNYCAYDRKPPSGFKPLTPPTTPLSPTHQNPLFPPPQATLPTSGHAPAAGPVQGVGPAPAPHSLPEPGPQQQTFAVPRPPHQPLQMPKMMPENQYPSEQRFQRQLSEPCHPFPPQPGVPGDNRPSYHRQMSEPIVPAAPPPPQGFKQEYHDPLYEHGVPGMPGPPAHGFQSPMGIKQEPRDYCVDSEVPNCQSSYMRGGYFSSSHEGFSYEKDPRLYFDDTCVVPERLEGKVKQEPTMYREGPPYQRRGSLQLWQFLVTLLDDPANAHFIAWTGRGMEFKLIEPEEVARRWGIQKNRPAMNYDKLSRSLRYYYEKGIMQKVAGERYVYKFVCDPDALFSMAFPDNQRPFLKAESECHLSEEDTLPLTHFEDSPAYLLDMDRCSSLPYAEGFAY
SPIB, sequence (Q01892 whole entry): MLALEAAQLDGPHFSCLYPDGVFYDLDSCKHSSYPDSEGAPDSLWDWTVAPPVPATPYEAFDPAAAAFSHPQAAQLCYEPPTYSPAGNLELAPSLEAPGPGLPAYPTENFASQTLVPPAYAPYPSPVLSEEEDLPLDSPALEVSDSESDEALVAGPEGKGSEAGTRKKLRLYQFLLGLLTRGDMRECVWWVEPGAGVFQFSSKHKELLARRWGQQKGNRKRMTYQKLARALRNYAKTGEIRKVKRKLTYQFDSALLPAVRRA
ETV1, sequence (P50549 whole entry): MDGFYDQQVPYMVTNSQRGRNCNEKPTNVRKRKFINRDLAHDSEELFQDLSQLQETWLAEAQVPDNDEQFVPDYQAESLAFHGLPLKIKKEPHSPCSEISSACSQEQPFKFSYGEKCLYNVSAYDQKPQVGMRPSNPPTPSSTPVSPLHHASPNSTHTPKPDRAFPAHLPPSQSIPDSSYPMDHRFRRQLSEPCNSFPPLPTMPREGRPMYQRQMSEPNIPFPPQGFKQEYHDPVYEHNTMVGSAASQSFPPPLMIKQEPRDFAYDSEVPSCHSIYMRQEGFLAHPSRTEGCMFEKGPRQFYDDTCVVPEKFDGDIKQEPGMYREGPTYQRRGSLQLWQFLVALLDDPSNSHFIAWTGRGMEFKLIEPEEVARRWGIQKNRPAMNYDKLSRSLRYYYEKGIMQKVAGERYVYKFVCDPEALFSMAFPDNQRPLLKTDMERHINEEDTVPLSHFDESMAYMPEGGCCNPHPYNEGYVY
CRX, sequence (O43186 whole entry): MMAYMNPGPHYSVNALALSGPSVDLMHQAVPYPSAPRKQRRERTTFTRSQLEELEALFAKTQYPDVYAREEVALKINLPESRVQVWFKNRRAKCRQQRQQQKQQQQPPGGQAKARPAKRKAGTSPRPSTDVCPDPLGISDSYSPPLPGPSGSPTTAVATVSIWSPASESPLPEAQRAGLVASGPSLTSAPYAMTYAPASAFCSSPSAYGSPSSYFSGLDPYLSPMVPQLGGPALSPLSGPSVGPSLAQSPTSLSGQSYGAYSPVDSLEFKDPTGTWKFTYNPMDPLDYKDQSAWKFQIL
ELF1, sequence (P32519 whole entry): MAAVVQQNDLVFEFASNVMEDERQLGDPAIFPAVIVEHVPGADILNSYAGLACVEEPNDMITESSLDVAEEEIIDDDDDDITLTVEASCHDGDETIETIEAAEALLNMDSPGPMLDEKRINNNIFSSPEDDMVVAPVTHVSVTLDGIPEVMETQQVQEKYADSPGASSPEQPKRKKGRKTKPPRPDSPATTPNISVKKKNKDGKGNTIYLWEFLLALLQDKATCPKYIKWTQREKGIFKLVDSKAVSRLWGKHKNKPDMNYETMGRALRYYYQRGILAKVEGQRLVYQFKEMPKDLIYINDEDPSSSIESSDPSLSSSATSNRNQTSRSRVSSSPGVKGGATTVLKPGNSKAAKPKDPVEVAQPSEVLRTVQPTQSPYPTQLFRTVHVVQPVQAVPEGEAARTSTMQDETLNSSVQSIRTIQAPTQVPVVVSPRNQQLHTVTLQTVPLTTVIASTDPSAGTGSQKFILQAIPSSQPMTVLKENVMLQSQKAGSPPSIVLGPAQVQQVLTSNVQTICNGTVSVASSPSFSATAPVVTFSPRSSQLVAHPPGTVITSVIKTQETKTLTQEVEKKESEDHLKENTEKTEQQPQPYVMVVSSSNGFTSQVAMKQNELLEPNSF
HSF1, sequence (Q00613 whole entry): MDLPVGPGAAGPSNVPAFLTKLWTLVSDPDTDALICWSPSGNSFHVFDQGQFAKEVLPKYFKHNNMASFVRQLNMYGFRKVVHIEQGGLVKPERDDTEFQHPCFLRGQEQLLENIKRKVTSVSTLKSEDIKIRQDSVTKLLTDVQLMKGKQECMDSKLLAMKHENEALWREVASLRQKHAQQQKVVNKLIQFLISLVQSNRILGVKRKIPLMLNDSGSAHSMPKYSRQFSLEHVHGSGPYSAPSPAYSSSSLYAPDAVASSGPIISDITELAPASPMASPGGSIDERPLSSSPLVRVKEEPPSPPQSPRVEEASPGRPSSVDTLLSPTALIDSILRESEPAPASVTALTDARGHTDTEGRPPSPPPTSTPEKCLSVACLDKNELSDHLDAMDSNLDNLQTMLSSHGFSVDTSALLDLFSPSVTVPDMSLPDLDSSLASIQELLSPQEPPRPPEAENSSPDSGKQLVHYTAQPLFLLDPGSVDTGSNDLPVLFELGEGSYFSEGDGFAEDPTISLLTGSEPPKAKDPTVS

Take CCCTCT: the binding signal is 1.31 fold enrichment (6-mer frequency, TF over GST control) in [1]; 1.43 fold enrichment (6-mer frequency, TF over GST control) in experiment [2]; 1.37 fold enrichment (6-mer frequency, TF over GST control) in experiment [3]; 1.25 fold enrichment (6-mer frequency, TF over GST control) in [4]; 1.28 fold enrichment (6-mer frequency, TF over GST control) in experiment [5]; 1.3 fold enrichment (6-mer frequency, TF over GST control) in experiment [6]. The binding signal in experiment [7] was 1.28 fold enrichment (6-mer frequency, TF over GST control); in experiment [8], 1.56 fold enrichment (6-mer frequency, TF over GST control); in experiment [9], 1.51 fold enrichment (6-mer frequency, TF over GST control); in experiment [10], 1.35 fold enrichment (6-mer frequency, TF over GST control); in experiment [11] it was 1.33 fold enrichment (6-mer frequency, TF over GST control); in experiment [12], 1.29 fold enrichment (6-mer frequency, TF over GST control). The binding signal in experiment [13] is 1.14 fold enrichment (6-mer frequency, TF over GST control); in [14] it was 1.46 fold enrichment (6-mer frequency, TF over GST control); in [15], 1.6 fold enrichment (6-mer frequency, TF over GST control); in experiment [16] it was 1.32 fold enrichment (6-mer frequency, TF over GST control); in experiment [17], 1.34 fold enrichment (6-mer frequency, TF over GST control); in [18], 1.36 fold enrichment (6-mer frequency, TF over GST control). Besides, the binding signal in experiment [19] is 1.25 fold enrichment (6-mer frequency, TF over GST control).
